Screening results deposited in PubChem by National Center for Advancing Translational Sciences (NCATS).
KDM5B inh = inhibitors of human KDM5B histone demethylase. Q9UGL1. KDM5B demethylase, FDH-coupled NADH fluorescence (FDH is formaldehyde dehydrogenase). Potency, µM (doses to about 57.7 µM), hits mostly inhibitors. hit rate 2.6% among 220,000. AID 1347165; active means well fitted inhibition curve with a large enough effect; further: nearly all actives have a fitted effect of over 70% in size
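KDM5BΔAP (200 nM final) in 50 mM HEPES pH 7.5, 0.01% Tween-20 was preincubated 10 min at RT with compound over a concentration range. Substrate mix (H3K4me3 12.5 µM, α-KG 25 µM, Fe²⁺, ascorbate, NAD⁺, FDH) was added, and NADH fluorescence change over 30 min gave dose-response curves.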
Large screens that a line does not name were inactive. The entries come from a sample that favours hits as a whole.

COc1ccc(CCC(=O)N[C@@H]2CN(c3ccncn3)C[C@H]2CO)cc1	none
CCCOc1ccc(NC(=O)C(CC)Oc2ccc(F)cc2)c2cccnc12 (centres undefined)	none
CCCNc1cc(N2CCC(CCC(=O)N3CCN(c4ccccc4F)CC3)CC2)ncn1	none
O=C(NC1CCCN(c2nc3ncccc3o2)C1)c1ccc(C(F)(F)F)cc1 (centres undefined)	none
CN(C)C(=O)c1nc(-c2ccc(Cl)nc2)c2cnccn12	none
CN(C)CCN(Cc1cccc(F)c1)C(=O)c1ccc(S(C)(=O)=O)cc1	none
CCN(CC)CCCNC(=O)c1nn(C)c2c1CS(=O)(=O)c1ccccc1-2	none
Cc1cccc(NC(=O)CSc2cc(C)c3ccccc3n2)c1	none
Cc1noc(C(C)Nc2ccc3oc(C(C)(C)C)nc3c2)n1 (centres undefined)	none
O=C(NCCN1CCCCC1)C1(CCO)CCN(c2ncccn2)C1 (centres undefined)	KDM5B inh 25µM
O=C(C1CCC1)N1CCC2(CC1)CN(c1ccccc1)C2=O	none
CCc1nnc(NC(=O)CSc2nccn2Cc2ccc(C)cc2)s1	none
CCc1ccc2c(c1)NC(c1ccc(OC)cc1)=NC(c1ccncc1)=N2	none
COc1ccccc1-c1[nH]nc2ncc(C(=O)N(C)c3ccccc3)nc12	none
CC(C)c1ccc(/C=N/NC(=O)C2CCCCC2)cc1	none
COCCNC(=O)C(NC(=O)c1ccccc1Cl)C1CCN(C(=O)C2CCCC2)CC1 (centres undefined)	none
COc1ccc(-c2noc(-c3nc(-c4cc(OC)c(OC)c(OC)c4)no3)n2)cc1	none
Cc1cccc(-c2nccc3c(=O)cc(N4CCN(C)CC4)oc23)c1	KDM5B inh 35.5µM
COCc1ccc(CNC(=O)C=C(C)C)cc1	none
CCCNC(=O)CSCc1cccs1	none
O=C(Cc1ccc(F)cc1)NC1CC(=O)N(c2ccc3c(c2)OCCO3)C1 (centres undefined)	none
CC(C)(Oc1nn(Cc2cccc(Cl)c2)c2ccccc12)C(=O)NCC1CCOCC1	none
CCCc1noc(-c2cccn3c(CNC(=O)c4ccccc4Cl)nnc23)n1	KDM5B inh 28µM
CN1C(=O)CO[C@H]2CN(c3ccc(C#N)cn3)C[C@H]21	KDM5B inh 35.5µM
COc1ccccc1CC(=O)NC(c1ccccc1)c1ccccc1	none
CCCc1noc(-c2ccn3c(CNC(=O)c4ccccc4Cl)nnc3c2)n1	none
O=C(CN1CCCC(c2nccn2Cc2cscn2)C1)N1CCOCC1 (centres undefined)	none
CN(C)c1ccc(-c2nc(C3CC(=O)N(c4ccc(Cl)cc4)C3)no2)cc1 (centres undefined)	KDM5B inh 4µM
Cc1oc(-c2ccccc2)nc1CC(=O)NCCN1CCOCC1	none
Cc1ccc(NC(=O)C2CCN(c3cc(C(F)(F)F)ncn3)CC2)cc1	KDM5B inh 25µM
O=[N+]([O-])c1ccc2nonc2c1Nc1ccc(Cl)cc1	none
CC(C)Cc1nc2nccc(-c3cccs3)n2n1	KDM5B inh 25µM
O=C(NCc1cccc(Cl)c1)c1cc2n(n1)CC(c1ccc3c(c1)OCO3)OC2 (centres undefined)	KDM5B inh 20µM
COCCNC(=O)c1cc(C2CC2)nc2onc(C3CCNC3)c12 (centres undefined)	KDM5B inh 79µM
COc1cccc(NC(=O)CN2C(=O)NC(c3ccccc3Cl)C3=C2COC3=O)c1 (centres undefined)	none
O=C(NCC1(N2CCOCC2)CCSC1)Nc1ccc(F)cc1 (centres undefined)	none
Cc1ccc2cccc(OCc3nnc(SCC(=O)O)n3C)c2n1	none
O=C(NCc1ccc(F)cc1)N1CC(Oc2ccc(-c3nc(-c4ccccc4)no3)cc2)C1	none
CCOC(=O)c1cccc(NC(=O)c2ccc(NC(=O)C3CCCO3)cc2)c1 (centres undefined)	none
COc1ccc(S(=O)(=O)N2CCc3c(C(=O)NC4CC4)cccc32)cc1	none
COc1ccc(-c2nn(-c3ccccc3)cc2CN2CCC(C#N)CC2)c(F)c1	none
Cc1occc1-c1nnc(SCc2cc(Cl)c3c(c2)OCCO3)o1	none
CCn1cc(CN2CCC(N3C(=O)[C@H](OCCOC)[C@@H]3c3ccncc3)CC2)cn1	none
COc1ccc(-c2cc(-c3ccc([S+](C)(=O)[O-])cc3)cn3cncc23)cc1	none
N#Cc1cccc(C(=O)NC2CCN(c3cc(-c4ccc(F)cc4)[nH]n3)CC2)c1	none
COC(=O)CNC(=O)Cn1ccc2ccc(Cl)cc21	none
COc1ccc(C(=O)NCc2nnc3c(-c4nc(C)no4)cccn23)cc1	KDM5B inh 25µM
CN1CCN(CCCNc2nc(CO)nc3ccccc23)CC1	none
COc1cccc(C(O)c2nc(C(=O)Nc3ccc(OC)c(OC)c3)c(C)o2)c1 (centres undefined)	none
COC(=O)CNC(=O)C(C)(C)c1ccccc1	none
CNC(=O)c1ccc2ccnn2c1	KDM5B inh 35.5µM
CCn1nc(C(=O)OCc2ccc(C(=O)OC)cc2)c2ccccc2c1=O	none
